An excerpt weighted towards active compounds, which were near 1.5% of everything screened.
gsp antagonist – qHTS for Antagonists of gsp, the Etiologic Mutation Responsible for Fibrous Dysplasia/McCune-Albright Syndrome: qHTS | gsp-mutant cells, cAMP HTRF, 30 min | Potency, µM (series often up to 76.9 µM), for inactives: at the top dose activity change, negative = inhibition, most hits filed as inhibitors | hit rate 0.4% among 340,000 | AID 624288, 2012; calls by dose curve; cell line not stated here;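 further: intracellular cAMP measured with PDE inhibitor Ro 20-1724 present during compound exposure; potency means the concentration at half of the fitted maximal effect; on the % scale 0 is the no-effect control and ±100 the full control effect; nearly all actives have a fitted effect of over 65% in size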
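Cells in G418 medium, seeded 16-24 h, 37C; buffer exchange to DPBS + 1 mM CaCl2, 0.5 mM MgCl2, 0.05% BSA; cpds in DMSO + […] (300 uM stock), 30 min 37C; HTRF cAMP detection.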
mIDH1 inhibitor – qHTS for Inhibitors of mutant isocitrate dehydrogenase 1 (IDH1): qHTS | hit rate 0.093% among 390,000 | AID 602179, 2012 | Potency, µM (titrated, usually from 76.6 µM), inactives show at the highest dose activity change, negative = inhibition, hits mostly inhibitors | IDH1-R132H enzyme, NADPH consumption, diaphorase/resazurin fluorescence | Isocitrate dehydrogenase [NADP] cytoplasmic (Homo sapiens), O75874; further: potency means the concentration at half of the fitted maximal effect; on the % scale 0 is the no-effect control and ±100 the full control effect; nearly all actives have a fitted effect of over 65% in size
Target sequence (O75874 whole entry R132H, stated change not applied): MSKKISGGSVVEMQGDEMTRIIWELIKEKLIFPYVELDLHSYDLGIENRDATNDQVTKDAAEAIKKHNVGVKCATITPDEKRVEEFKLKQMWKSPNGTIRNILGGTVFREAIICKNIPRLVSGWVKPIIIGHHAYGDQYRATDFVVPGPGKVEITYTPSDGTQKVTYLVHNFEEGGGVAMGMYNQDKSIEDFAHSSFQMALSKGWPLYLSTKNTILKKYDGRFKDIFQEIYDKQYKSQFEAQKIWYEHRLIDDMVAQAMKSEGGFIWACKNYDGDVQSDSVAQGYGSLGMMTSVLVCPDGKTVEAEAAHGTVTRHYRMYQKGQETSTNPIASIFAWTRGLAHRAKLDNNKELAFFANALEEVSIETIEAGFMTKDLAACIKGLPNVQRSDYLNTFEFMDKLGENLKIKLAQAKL
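IDH1-R132H (0.5 ug/mL) preincubated 30 min with compound, then NADPH (0.016 mM) and alpha-KG (2 mM) added; 80 min at RT, pH 7.5. Remaining NADPH coupled via diaphorase/resazurin to fluorescence (540/590 nm); concentration-response curves normalized to no-enzyme control.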
gsp agonist – qHTS for Agonist of gsp, the Etiologic Mutation Responsible for Fibrous Dysplasia/McCune-Albright Syndrome: qHTS. gsp mutant cells, cAMP HTRF, 30 min. Potency, µM (series often up to 76.9 µM), without a hit: at the top dose activation (cAMP increase), usual class: activators. hit rate 0.13% among 340,000; active means well fitted activation curve with a large enough effect; inconclusive means small, poorly fitted or top-dose-only effect, or another doubt; inactive means no such curve, though single readings can be large or run the other way; cell line not stated here;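 further: phosphodiesterase inhibitor Ro 20-1724 added with compounds to block cAMP breakdown; potency means the concentration at half of the fitted maximal effect; nearly all actives have a fitted effect of over 60% in size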
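Cells stably selected in G418 were plated at 2000/well, grown 16-24 hr, then given compounds in DMSO with the PDE inhibitor […] (300 uM solution added) for 30 min at 37C; cAMP was read by HTRF.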
BRCA1 expr act – qHTS Assay to Identify Small Molecule Activators of BRCA1 Expression | MCF7-BRCA1-FFLuc reporter, luminescence, 48 h; response scale: scaled: vehicle 0%, 10 µM genistein 100% | Potency, µM (series often up to 46.1 µM), without a hit: at the top dose activation, actives largely listed as activators | hit rate 1.1% among 380,000 | AID 624202, 2012; further: potency means the concentration at half of the fitted maximal effect; nearly all actives have a fitted effect of over 80% in size
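Activators of BRCA1 expression were detected as increased firefly luciferase luminescence in engineered MCF7 cells after 48 h compound incubation. Signals were scaled to genistein 10 microM as full activation.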
IL-2 act – qHTS of IL-2 Activators. IL-2 activation reporter assay, cell-based qHTS; stimulated with anti-CD3/CD4/CD28 beads; in transgenic mouse T cells. activation, % (series mostly up to about 46 µM). hit rate 0.065% among 360,000; in the data active means activation above about 50%; inconclusive means mostly about 30% to 49%; further: 0% is about no effect
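Readout is EGFP and DsRed signal by fluorescent plate cytometry after 18 h at 37 degrees C. Transgenic mouse T cells (750/well) received compound for 60 min before bead stimulation (anti-CD3, anti-CD4, anti-CD28); memory T cells served as non-tolerant control.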
An asterisk follows results filed as active; ? = inconclusive; nt = no result shown; [ ] = dose if it differs, or a comment. Unless noted, the call rests on the fitted dose curve; in most records, active means well fitted curve in the direction sought with a large enough effect; inconclusive means small, poorly fitted or top-dose-only effect, or another doubt; inactive means no such curve, though single readings can be large; an effect the other way counts as inactive or inconclusive.

SMILES | gsp antagonist | mIDH1 inhibitor | gsp agonist | BRCA1 expr act | IL-2 act
O=C(Nc1nccs1)c1ccccn1 | -0.1% | 3.9% | -17.8% | ? | 1.3
O=C(NC(=S)Nc1cccc(O)c1)C1CCCCC1 | -6.7% | 5.2% | -46.0% | 67.8% | -2.6
CC(C)c1ccc2oc(=O)cc(CN3CCN(c4ccc(F)cc4)CC3)c2c1 | 35.5µM* | 0.6% | 3.7% | -51.2% | -1.4
O=C(CSc1nc2c(oc3ccccc32)c(=O)[nH]1)Nc1cccc(Cl)c1 | nt | -13.8% | nt | ? | nt
O=C(Nc1ccn(Cc2ccc(Cl)cc2)n1)c1ccccc1 | -8.5% | 5.7% | -9.1%[15.4 µM] | 7.94µM* | -0.1
COc1ccc(/C=N/NC(=O)CC(=O)N/N=C/c2ccc(OC)cc2)cc1 | -3.5% | -0.3% | -23.3% | -2.8% | -3.2
CSc1nnc(NC(=O)c2nc(S(=O)(=O)Cc3ccccc3F)ncc2Cl)s1 | 35.5µM* | 0.7% | -16.2%[15.4 µM] | -50.2% | -2.7
CSc1ccccc1OCc1cc(C(=O)N(C)Cc2ccc(C)o2)no1 | 6.3% | 0.9% | -38.6% | 11.2µM* | -2.8
COc1ccc(S(=O)(=O)NCCc2c[nH]c3ccc(C)cc23)cc1 | 31.6µM* | 0.0% | ? | -7.7% | -0.4
COc1ccccc1NC(=O)CSc1nc2ccccc2c(=O)n1C | 35.5µM* | 10.5% | -23.8% | -61.4% | -4.2
CC1CCN(S(=O)(=O)c2ccc3c(c2)N(CC(=O)N2CCN(c4ccccc4)CC2)C(=O)CO3)CC1 | nt | 28.5% | nt | -6.7% | nt
Cc1nc(-c2ccccc2)nn1-c1ccc([N+](=O)[O-])cc1 | 1.5% | 10.5% | 14.7%[15.4 µM] | 5.01µM* | -0.2
Cc1ccc(CS(=O)(=O)c2ncc(Cl)c(C(=O)Nc3nnc(C(C)C)s3)n2)cc1 | 17.8µM* | 3.9% | -10.0%[15.4 µM] | -54.2% | -0.5
O=c1oc2cc(Cl)ccc2n1CSc1nc2ccccc2s1 | -2.2% | 1.0% | ? | 7.94µM* | -0.7
Cc1oc2cc3c(C(=O)N4CCCCC4)c(C)oc3cc2c1C(=O)N1CCCCC1 | -6.9% | 2.1% | -3.0% | 3.16µM* | -0.3
OC(c1ccc(F)cc1)c1nc(/C=C/c2ccccc2)cs1 (configuration not stated) | nt | nt | nt | 84.8% | 0.0
COC(=O)c1ccccc1N=Nc1c(N)[nH][nH]c1=O | 39.8µM* | 0.0% | 19.6% | -4.4% | -0.6
COc1cccc(OCc2cc(C(=O)N(C)C3CCOCC3)no2)c1 | -7.6% | -0.6% | 8.9% | 0.0% | -2.3
O=C1C(CN2CCCC2)CCCC1CN1CCCC1 (configuration not stated) | 3.4% | 2.9% | -23.2% | -19.9% | -7.4
CC(C)(C)C(=O)OCCNc1nc(-c2cccs2)nc2ccccc12 | nt | nt | nt | 0.0% | nt
Cc1ccc(NC(=O)C(=O)NNC(=O)c2cccs2)cc1 | 1.0% | -8.8% | -13.1% | 36.5% | -2.0
COc1ccc(NC(=O)Cn2c(=O)n(Cc3ccco3)c(=O)c3oc4ccccc4c32)cc1Cl | nt | -2.6% | nt | nt | nt
O=C(Nc1cccc(F)c1)Nc1ccc2c(c1)CCC2 | 5.1% | 4.7% | ? | 2µM* | -3.0
CC(C)(C)OC(=O)CNC(=O)c1[nH]cnc1C(=O)NCCCCCNC(=O)OC(C)(C)C | 35.5µM* | 20.7% | -1.9% | -41.6% | -5.2
O=c1c2ccccc2nc2sc(Nc3cccc(C(F)(F)F)c3)nn12 | nt | -1.0% | nt | nt | nt
CCOC(=O)c1cccc(NC(=O)CCc2nnc3ccc(N4CCN(C)CC4)nn23)c1 | 12.0% | 4.4% | 28.6% | 2.5% | -2.9
CC(C)(CC1(C)NC(=O)NC1=O)OCc1ccccc1 (configuration not stated) | 18.9% | -0.1% | -13.6% | 0.4% | -4.1
Cc1ccc(NC(=O)c2cccs2)cc1 | -5.4% | 4.2% | 20.4% | 2.24µM* | -1.0
O=C(OCC(=O)N1CCN(c2ccccc2)CC1)c1ccccc1[N+](=O)[O-] | 1.9% | -0.1% | -4.9% | 12.6µM* | -5.7

Compound activity: PubChem, National Center for Advancing Translational Sciences (NCATS)
